Data from PubChem BioAssay (NCI).
The panel holds about 83,000 compounds, 20% with a hit somewhere; the sample as a whole holds those more often.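 Growth was measured after 48 h exposure to one concentration of compound in 96-well plates. Values under 10 count as active.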 Unmarked numbers belong to inactive results. Activity calls are given as the source filed them.

These molecules were tested on MDA-MB-468 breast (assay: NCI-60 one-dose screen, 48 h (100 = growth as untreated, 0 = no growth, -100 = all killed)). Conditions: 10 µM unless noted.

Row | SMILES | growth
1 | Cn1ccc(=O)nc1 | 71.1%
2 | Cc1cc(C(C)(C)CC(C)(C)C)ccc1OCCOCC[N+](C)(C)Cc1ccccc1 | -82.5% (active)
3 | N#Cc1c(Nc2ccccc2)nc2n(c1=O)-c1ccccc1Sc1ccccc1-2 | 72.8%
4 | O=C(NCCCNC(=O)OCc1ccc2cccc(O)c2n1)OCc1ccc2cccc(O)c2n1 | 11.3%
5 | CC(O)CCC(C)[N+](=O)[O-] (stereo not given) | 107%
6 | COc1cc(CNC(=O)CCCC/C=C/C(C)C)ccc1OCc1cn(-c2ccc([N+](=O)[O-])cc2)nn1 | 77.4%
7 | COc1cccc(NC(=O)c2sc3nc4c(cc3c2N)C(=O)CCC4)c1 | 49.5%
8 | O=C1/C(=C/c2ccccn2)NC(=S)N1c1ccccc1Cl | 36%
9 | Cc1cc(SCc2ccccc2)nc(N)n1 | 110%
10 | c1cc(CNCCNCc2ccncc2)ccn1 | 104%
11 | CS(=O)c1cccc(-c2ccc3nc(N)n(-c4ccc(C(F)(F)F)cc4)c(=O)c3c2)c1 (stereo not given) | 84.4%
12 | COc1ccc(-c2nc(SC(C)C)nc(NNC(N)=S)c2C#N)cc1 | 21.2%
13 | CCOC(=O)c1cc(C(=O)c2cc(OC)c(OC)c(OC)c2)n2ccccc12 | -7.14% (active)
14 | C[C@@H](CO)[C@@H]1CC[C@]2(C(=O)N3CCN(C)CC3)CC[C@]3(C)[C@H](CC[C@@H]4[C@@]5(C)CC[C@H](O)C(C)(C)[C@@H]5CC[C@]43C)[C@@H]12 | 61%
15 | S=C1SCN(Cc2ccccc2)CN1Cc1ccccc1 | 38.5%
16 | COC(=O)[C@H](C)NC(=O)[C@@H]1CCCN1C(=O)CNC(=O)[C@H](C)N | 98.7%
17 | O=C(Nc1ccc(OS(=O)(=O)Cc2ccccc2)cc1)C12CC3CC(CC(C3)C1)C2 | 66.6%
18 | COc1cc(C(=O)C[n+]2ccc3ccccc3c2)cc(OC)c1OC | 98.3%
19 | CC1(C)NCCC[C@]2(C)[C@H]3C=CC4=C5C[C@](C)(CO)CC[C@]5(C)CC[C@@]4(C)[C@]3(C)CC[C@@H]12 | -79.5% [100 µM] (active)
20 | COc1ccc(Nc2nc(SCC(C)C)nc(-c3ccc(F)cc3)c2C#N)cc1 | 32.6%

Row | SMILES | growth
21 | O=c1[nH]cc(Cl)cc1O | 108%
22 | CCn1cc(-c2[nH]c(=S)ncc2-c2ccc(Cl)cc2)c(-c2ccc(Br)cc2)n1 | 121%
23 | CCOC(=O)c1noc2c1CCc1c-2cn(Cc2ccc(OC)cc2)c1-c1cc(OC)c(OC)c(OC)c1 | 6.06% (active)
24 | S=C(NCc1ccccc1)NCc1ccccc1 | 101%
25 | Cc1c(C)c([N+](=O)[O-])c(C)c([N+](=O)[O-])c1C | 97.6%
26 | CCOC(=O)c1c(NS(=O)(=O)c2ccc(C)cc2)sc2c1CCC1(C2)OCCO1 | 87.6%
27 | Cc1ccc(NC(=O)c2sc3nc(C)c(C(O)c4ccccc4)cc3c2N)cc1 (stereo not given) | 18.6%
28 | Cc1ccc(S(=O)(=O)OC[C@]23CCC(C)(C)C[C@H]2C2=CC[C@@H]4[C@@]5(C)CCCNC(C)(C)[C@@H]5CC[C@@]4(C)[C@]2(C)CC3)cc1 | -35.1% (active)
29 | CNC(=O)c1cccc(Cn2nc(C)c(NC(=O)c3ccc(COc4ccc(C(F)(F)F)cc4C)cc3)c2C)n1 | 3.58% (active)
30 | C=CC(=O)N1CCC[C@@H](n2nc(-c3ccc(Oc4ccccc4)cc3)c3c(N)ncnc32)C1 | -17.5% (active)
31 | CCCCSc1ncnc2c1ncn2C1CCCCO1 (stereo not given) | 122%
32 | COc1cc2c(=O)n(CCCN(C)C)c3c4cc[nH]c4ncc3c2cc1OC | 81.5%
33 | CCCCCCNC(=O)Oc1ccc(/C(=C(\C)c2ccc(Cl)cc2)c2ccc(OCCN(C)C)cc2)cc1 | 84.3%
34 | O=S(=O)(NCCCNc1nccc(-c2c(-c3ccc(F)cc3)nc3sccn23)n1)c1ccc(F)cc1 | 50.5%
35 | N#C/C(=C1C=C/C(=N\O)C(Cl)=C\1)c1ccccc1 | 41.2%
36 | CCOC(=O)c1cn2c3c(cccc3c1=O)C(=O)/C(=C/c1cccc(Cl)c1Cl)C2 | 106%
37 | CCOC1=C(Cl)C(=O)C(OCC)=C(Cl)C1=O | 103%
38 | O=C(Nc1ccc(I)cc1F)c1cc(Br)ccc1O | -2.63% (active)
39 | CCN(CC)CCC(=O)c1ccc(OC)c2ccccc12 | 49.7%
40 | CCCCn1c(=O)c(/C=C/C(=O)/C=C/c2ccc(OC)cc2)cc2cc(Cl)ccc21 | 86.1%
